# Screening results from PubChem BioAssay.
# ATXN viability: viability counter-screen for ATXN expression inhibitors. S2 cells (HEK-293 line with an ATXN2-luciferase reporter) viability, CellTiter-Fluor protease fluorescence, 24 h. Potency, µM (titrated, usually from 56.7 µM), most hits filed as cytotoxic. 0.49% of 400,000 active. AID 651635; also: nearly all actives have a fitted effect of over 40% in size
# TGFb inhibitor: inhibitors of TGF-b signaling; HepG2 CAGA-GFP TGF-b/SMAD3 reporter, GFP fluorescence, 18 h; TGF-beta stimulated, 500 pg/mL final; Potency, µM (doses to about 46.1 µM), for inactives: at the highest dose activity, negative = inhibition, actives largely listed as inhibitors; 1.2% of 410,000 active; AID 588855; also: % is scaled to controls: 0 for no effect and ±100 for the full control effect; nearly all actives have a fitted effect of over 65% in size
#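 First, reporter cells (HEPG2 CAGA-GFP) rested 2 h at 37 degrees C. Next, compounds were pinned in and TGF-beta added to 500 pg/mL final. After 18 h, GFP was imaged per cell and summed per well.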
# A549 tox: A549 cytotoxicity, counter-screen for Nrf2 inhibitors. A549 ARE-Fluc cells, CellTiter-Fluor viability, 18-24 h. 0.16% of 390,000 active. Potency, µM (series often up to 46 µM), without a hit: at the top dose activity change, negative = cytotoxicity, usual class: inhibitors. AID 504648; also: % is scaled to controls: 0 for no effect and ±100 for the full control effect
#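 Cytotoxicity counterscreen: CellTiter-Fluor fluorescence was measured in A549 ARE_Fluc cells after 18-24 h of compound exposure in a concentration series. The subsequent BugLite luminescent read reports ARE-luciferase activity.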
# ATXN2 expr inh: ATXN2 expression inhibition | HEK-293 ATXN2-luciferase reporter, luminescence, 24 h | Potency, µM (titrated, usually from 57 µM), inactives show at the highest dose activity change, negative = inhibition, usual class: inhibitors | 0.72% of 360,000 active | AID 1745845; also: % is scaled to controls: 0 for no effect and ±100 for the full control effect; nearly all actives have a fitted effect of over 55% in size
#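 qHTS (up to 57 uM final) was run with 24 h compound exposure of reporter cells at 37 °C. Each well was multiplexed: SteadyGlo luminescence measured ATXN2-luciferase expression after a fluorogenic Gly-Phe-AFC viability readout (25 uM final).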
# Nrf2 block: Nrf2 pathway inhibition; A549 ARE-Fluc reporter, luciferase luminescence, 18-24 h; Potency, µM (doses to about 46 µM), for inactives: at the highest dose activity change, negative = inhibition, actives largely listed as inhibitors; 2.1% of 360,000 active; AID 504444; also: % is scaled to controls: 0 for no effect and ±100 for the full control effect; nearly all actives have a fitted effect of over 60% in size
#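 In this cell-based qHTS, ARE-driven firefly luciferase in A549 cells reports Nrf2 activity; the luminescent signal after BugLite lysis is the measured value, with a prior CellTiter-Fluor read for cell health.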
# HepG2 tox-1: counter-screen for TGF-b inhibitors: cytotoxicity in HepG2 cells; 0.76% of 410,000 active; HepG2 CAGA-GFP viability, ATP luminescence, 18 h; Potency, µM (top dose mostly 46.1 µM), inactives show at the top dose activity change, negative = cytotoxicity, usual class: cytotoxic
#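 CellTiter-Glo luminescence gave cytotoxicity after 18 hours at 37 degrees C. The cells were HepG2 CAGA-GFP in 1% FBS DMEM, stimulated with 500 pg/mL TGF-beta after compound addition. %Activity was normalised to no-cell wells (complete cell-killing) and DMSO (no toxicity), and curves were fitted and classified.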
# TGFb confirm: TGF-b pathway inhibition, cherry-pick retest; 63% of 1,600 active; Potency, µM (titrated, usually from 46.1 µM), for inactives: at the top dose activity, negative = inhibition, usual class: inhibitors; HepG2 CAGA-GFP TGF-b reporter, GFP fluorescence, 18 h; cells stimulated with TGF-beta, 500 pg/mL; shares compounds with TGFb inhibitor; AID 720534; also: % is scaled to controls: 0 for no effect and ±100 for the full control effect; nearly all actives have a fitted effect of over 65% in size
# HepG2 tox-2: HepG2 cytotoxicity, TGF-b inhibitor counterscreen. shares compounds with TGFb inhibitor. HepG2 CAGA-GFP viability, ATP luminescence, 18 h; cells stimulated with TGF-beta, 500 pg/mL. Potency, µM (top dose mostly 46.1 µM), for inactives: at the highest dose activity, negative = cytotoxicity, hits mostly inhibitors. 27% of 1,600 active. AID 720535; also: % is scaled to controls: 0 for no effect and ±100 for the full control effect; nearly all actives have a fitted effect of over 70% in size
# CCL64 TGFb inh: blocks TGF-b signaling in CCL64 reporter cells | Potency, µM (series often up to 46.1 µM), without a hit: at the top dose activity, negative = inhibition, actives largely listed as inhibitors | 41% of 1,600 active | AID 720536 | CCL64 CAGA-GFP reporter, TGF-b stimulated, GFP fluorescence, 18 h | shares compounds with TGFb inhibitor; also: nearly all actives have a fitted effect of over 65% in size
# COP TGFb inh: validation of TGF-b inhibitors in HepG2 COP promoter reporter. shares compounds with TGFb inhibitor. HepG2 COP-GFP TGF-b reporter, GFP fluorescence, 18 h; cells stimulated by added recombinant TGF-beta. Potency, µM (doses to about 46.1 µM), for the others: at the highest dose activity, negative = inhibition, hits mostly inhibitors. 3% of 1,600 active; also: nearly all actives have a fitted effect of over 70% in size
# An asterisk follows results filed as active; i = inactive; ? = inconclusive; . = no result shown. Most compounds without a hit are left out; they make up all but 3.8% or so of the library. Calls follow the shape of the dose curve; as a rule, active = well fitted curve in the direction sought with a large enough effect; inconclusive = small, poorly fitted or top-dose-only effect, or another doubt; inactive = no such curve, though single readings can be large; an effect the other way counts as inactive or inconclusive. Potency is read from the fitted curve at half-maximal effect.
SMILES,ATXN viability,TGFb inhibitor,A549 tox,ATXN2 expr inh,Nrf2 block,HepG2 tox-1,TGFb confirm,HepG2 tox-2,CCL64 TGFb inh,COP TGFb inh
Cc1cccc(C)c1OCC(=O)Nc1oc(-c2ccccc2)c(-c2ccccc2)c1C#N,i,12.6µM*,?,-1.1%,?,-5.3%,?,?,?,26.9%
O=C(COc1ccc(C(=O)c2ccccc2)cc1)NCc1ccc(F)cc1,?,?,1.1%,-22.1%,23.6%,4.5%,9.2µM*,-14.0%,?,-3.6%
CC1CCN(C(=O)CN2c3ccc(Br)cc3-c3ccccc3S2(=O)=O)CC1,?,-36.9%,-5.1%,51.0%,24.1%,-11.6%,.,.,.,.
CCOc1ccc(C(=O)NC(=S)Nc2cccc(NC(=O)c3ccco3)c2)cc1[N+](=O)[O-],i,8.91µM*,-0.5%,-26.9%,-10.7%,-16.8%,8.2µM*,-22.9%,?,-7.2%
C=CCc1cccc(/C=N/NC(=O)C[n+]2ccccc2)c1O,i,8.9%,-14.4%,?,?,-15.8%,.,.,.,.
COCCNc1nc(NCc2ccccc2)nc2ccsc12,i,2.51µM*,.,-7.7%,.,-22.9%,3.66µM*,?,4.11µM*,57.4%
CC1CCCC(NC(=O)CCC(=O)NCc2ccccc2)C1C (centres undefined),i,6.9%,-4.5%,.,3.1%,-7.6%,.,.,.,.
O=C(Nc1cc(Sc2ccccn2)cc([N+](=O)[O-])c1)c1cccc(F)c1,?,11.2µM*,-8.8%,-10.4%,18.4µM*,-17.7%,10.3µM*,?,13µM*,77.3%
CCCCN(c1ccccc1)S(=O)(=O)c1ccc2c(c1)CC(C)N2C(=O)C1CC1 (centres undefined),?,?,-7.4%,-27.7%,?,-6.0%,.,.,.,.
COC(=O)c1c(NC(NC(C)=O)C(Cl)(Cl)Cl)sc2c1CCCC2 (centres undefined),i,12.6µM*,0.6%,-13.9%,20.6µM*,-26.0%,14.6µM*,-22.3%,16.4µM*,4.2%
O=C(O)c1cccc2c1C(=O)c1ccccc1-2,i,3.8%,0.4%,9.8%,1.1%,1.4%,.,.,.,.
O=[N+]([O-])c1ccc(S(=O)(=O)c2cccc(C(F)(F)F)c2)nc1,15.8µM*,6.31µM*,?,?,?,12.6µM*,3.66µM*,7.31µM*,2.59µM*,16.4µM*
O=C(NCc1ccccn1)c1cccc(S(=O)(=O)NCc2ccccc2)c1,i,2.1%,-8.8%,-1.8%,1.0%,0.8%,.,.,.,.
Nc1ncc(Br)cc1S(=O)(=O)Nc1cc(C(F)(F)F)cc(C(F)(F)F)c1,?,5.62µM*,?,0.0%,?,-50.7%,6.51µM*,11.6µM*,?,34.5%
C=C(C)c1cccc(C(C)(C)NC(=O)Nc2nnc(C(C)C)s2)c1,?,8.91µM*,-7.7%,.,?,8.4%,?,0.3%,-6.2%,-0.8%
O=C(NCCN1CCOCC1)c1ccc(Cl)c(S(=O)(=O)N2CCCCCC2)c1,i,2.51µM*,-9.3%,-10.1%,?,-34.6%,?,-9.5%,-2.5%,1.0%
Cc1ccc(Cn2c(C)c3cnn(CC(=O)N4CCN(c5ccc(F)cc5)CC4)c(=O)c3c2C)cc1,.,?,-13.7%,.,?,-24.0%,.,.,.,.
N#Cc1nc(Nc2cc(F)cc(F)c2)c2ncn(CCO)c2n1,.,.,-19.8%,.,-5.7%,.,.,.,.,.
CC[C@]12c3[nH]c4cc(-c5ccco5)ccc4c3CCN1C(=O)[C@@H](CC(=O)NCc1cccc(C(F)(F)F)c1)C[C@@H]2C(=O)N1CCN(C(=O)c2ccco2)CC1,?,11.2µM*,-17.2%,?,?,-5.4%,4.11µM*,-27.3%,?,17.7%
Fc1cccc(Cc2c(-c3ccco3)nc3c4ccccc4ccn23)c1,i,10µM*,.,138.0%,.,11.2µM*,18.4µM*,?,16.4µM*,2.7%
COc1ccc(CCC(=O)NO)cc1,.,26.7%,.,.,.,4.5%,.,.,.,.
O=S(=O)(/C(=C/c1ccc(C(F)(F)F)cc1)c1nc2ccccc2[nH]1)c1ccccc1,26.7µM*,5.01µM*,?,?,?,7.94µM*,2.91µM*,2.59µM*,1.84µM*,?
CCOc1ccc(C(=O)N/N=C/c2cccc3cccnc23)cc1,i,?,?,?,.,-27.4%,.,.,.,.
Cc1cc(NC(=O)c2ccc(Cl)cc2)cc(C)c1OCC(=O)N1CCOCC1,i,-9.0%,0.6%,9.5%,4.8%,-3.9%,.,.,.,.
